Most compounds without a hit are left out; they make up all but 4.8% or so of the library.
DAX1 inh-1 – inhibits human nuclear receptor DAX1 | 0.99% of 340,000 active | inhibition, % at 6.75 µM | HEK293 Gal4-DAX1 luciferase reporter, luminescence | AID 504766;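 active means inhibition above the mean over all tested compounds plus 3 SD, cut at about 4.2% in these data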;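 further: inhibition shows as a rise in luminescence from relieved DAX1 repression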
Target sequence (P51843 207-470 limits assumed): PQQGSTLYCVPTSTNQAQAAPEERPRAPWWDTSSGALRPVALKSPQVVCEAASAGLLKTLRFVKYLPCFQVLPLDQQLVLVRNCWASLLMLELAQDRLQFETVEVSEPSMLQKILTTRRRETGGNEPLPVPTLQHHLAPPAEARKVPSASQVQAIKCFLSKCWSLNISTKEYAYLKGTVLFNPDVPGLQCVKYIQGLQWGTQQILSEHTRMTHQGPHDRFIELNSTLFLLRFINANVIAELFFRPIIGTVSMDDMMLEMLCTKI
hcDAF12 agonist – H. contortus DAF-12 activation, primary screen | HEK293 hcDAF-12 lit1-tk-luc reporter, luminescence; 0% DMSO, 100% Δ7-dafachronic acid | activation, % at 6.8 µM | 1.4% of 370,000 active | AID 652067;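 active means activation above the mean of all tested compounds plus 3 SD, cut at about 5.5% in these data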
SMARCA2 act – SMARCA2 function activation, primary screen. 1% of 370,000 active. activation, % at 9.1 µM. MG213 cells, MMTV-luciferase reporter, dexamethasone, overnight; in the data active means activation above about 7.8%
DAX1 inh-2 – DAX1 (NR0B1) inhibition, primary screen; AID 652010; 1.1% of 370,000 active; inhibition, % at 6.8 µM; HEK293T StAR-luciferase reporter, SF-1/DAX-1 repression relief;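 active means inhibition above the mean over all tested compounds plus 3 SD, cut at about 3.6% in these data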;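 further: higher inhibition means more luminescence from relief of DAX-1 repression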
ssDAF-12 act – S. stercoralis DAF-12 activation, primary screen; activation, % at 6.8 µM; 1% of 370,000 active; HEK293 ssDAF-12/GRIP1 lit1-tk-luc reporter, luminescence; % of 3 µM dafachronic acid response;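 active means activation above the mean over all tested compounds plus 3 SD, cut at about 0.9% in these data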
hgDAF-12 ag – activates the H. glycines DAF-12 receptor ligand-binding domain. HEK293 GAL4-hgDAF12 UAS-luciferase reporter, agonist luminescence; normalized to butyrate control. activation, % at 6.8 µM. 1.8% of 370,000 active. AID 687014;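 active means activation above a cutoff set at the mean of all screened compounds plus 3 SD, cut at about 10% in these data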
LXRb hcDAF ctr – counter-screen for hcDAF-12 agonists: agonists of human LXR-beta. shares compounds with hcDAF12 agonist. 3,400 tested, under 10 active. AID 743027. activation, % at 6.8 µM. HEK293 Gal4-LXR tk-luc reporter, luminescence, 24 h; normalized: DMSO 0%, positive control 100%;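 active means mean percent activation of the reporter above a cutoff set as the average over tested compounds plus their standard deviation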
hcDAF12 conf – hcDAF-12 agonism, confirmation assay | shares compounds with hcDAF12 agonist | HEK293 hcDAF-12 lit1-tk-luc reporter, luminescence; % of Δ7-dafachronic acid response | activation, % at 6.8 µM | 61% of 3,400 active | AID 743032;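 active means mean activation across triplicate tests above the threshold derived from the earlier primary screen, cut at about 5.5% in these data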
Hits are given with their value; . = inactive; / = no result shown.

SMILES | DAX1 inh-1 | hcDAF12 agonist | SMARCA2 act | DAX1 inh-2 | ssDAF-12 act | hgDAF-12 ag | LXRb hcDAF ctr | hcDAF12 conf
Cc1nc(NCc2ccco2)c2c(C)c(C)sc2n1 | . | . | . | . | . | . | / | /
CC(C)OP(=O)(O)C(C)NC(=O)OCc1ccccc1 (stereo unspecified) | / | . | . | . | . | . | / | /
CCN1CCCC1CNC(=O)c1cc2cc(F)ccc2[nH]1 (stereo unspecified) | . | 11 | . | . | 1.2 | . | . | 5.9
Cc1cccc(Nc2nc(-c3cccs3)cs2)n1 | 4.7 | 20 | . | . | 4.0 | 17 | . | 17
Cc1ccc2[nH]c(-c3ccccc3)cc(=O)c2c1 | . | 12.9 | . | . | 3.5 | . | . | .
CSc1nnc(-c2cc3c(s2)-c2ccccc2CC3)o1 | . | 9.8 | . | . | 2.6 | 11 | . | 11
C/C(=N\Nc1nc2ccccc2[nH]1)c1cc2ccccc2o1 | . | 7.4 | . | . | . | . | . | 8.7
Cc1cc(C)n2nc(-c3ccc(Br)cc3)cc2n1 | 4.7 | 14.4 | . | . | 1.5 | 11.0 | . | 11.0
COC(=O)[C@]12C[C@H](CC(=O)NCc3ccccc3)C(=O)N(CCc3ccc(OC)c(OC)c3)C1=C[C@H](C1CCCC1)O[C@@H]2C | / | . | . | . | . | . | / | /
O=C(O)C(=O)/C(=C\c1cccc(Cl)c1)c1ccc2ccccc2n1 | . | 14 | . | 3.8 | 2.1 | 11 | . | 8.6
CCOc1cc(N2CCOCC2)c(OCC)cc1NC(=O)COC(=O)CCOc1ccc(C(C)(C)C)cc1 | . | . | . | . | . | . | / | /
CC(C)C(=O)Nc1ccc(NC(=O)c2ccccn2)cn1 | . | 6.7 | . | . | . | . | . | .
CC1CCCCN1CCCNC(=O)c1ccc(N2CCCC2=O)cc1 (stereo unspecified) | . | 8.6 | . | . | . | . | . | .
COc1ccc(-n2c(SCC(=O)NNC(=S)Nc3ccccc3)nc3ccccc3c2=O)cc1 | / | . | . | . | . | . | / | /
COc1ccccc1C1CC(c2cccs2)=NN1C(=O)CCC(=O)O (stereo unspecified) | . | 7.0 | . | . | . | . | . | .
Cc1cc(C)nc(N2CCC(C(=O)N(C)CCc3ccccc3)CC2)n1 | / | . | . | . | . | . | / | /
Cc1cccnc1Nc1nc(-c2ccccc2)cs1 | . | 13.7 | . | 3.7 | 1.7 | 12.6 | . | 13.5
Cc1ccccc1Cn1cc(CN2[C@@H](Cc3ccccc3)COc3cc(Br)ccc3S2(=O)=O)nn1 | / | . | . | . | . | . | / | /
CCCCNC(=S)N(CCO)Cc1cc2cc3c(cc2[nH]c1=O)OCCO3 | . | 7.2 | . | . | . | . | . | .
O=C(/C=C/c1cnc2ccccc2n1)NC12CC3CC(CC(C3)C1)C2 | . | 11 | . | . | . | . | . | 10
CCOC(=O)c1cn[nH]c1NC(=S)Nc1ccc(OC)cc1 | . | 8.0 | . | . | . | . | . | 9.3
CC(C)(N[C@@H](Cc1c[nH]c2ccccc12)C(=O)NCCCc1ccccc1)C(=O)NCc1ccccc1 | / | . | / | / | . | . | / | /
COC(=O)c1ccc(CSc2nnc(C)n2N)o1 | . | 15 | . | . | . | . | . | .
CCOc1ccc(-c2cn(-c3ccc(OC)cc3)c(SC)n2)cc1 | . | 7.0 | . | . | . | 11 | . | .
CCCC[C@H]1C2CC(OC(=O)Nc3ccccc3)C(C2)[C@H]2CCCCN21 (stereo partly specified) | / | . | . | . | . | . | / | /
SMILES | DAX1 inh-1 | hcDAF12 agonist | SMARCA2 act | DAX1 inh-2 | ssDAF-12 act | hgDAF-12 ag | LXRb hcDAF ctr | hcDAF12 conf
Cc1ccc(-c2cc(-c3ccc(F)cc3)n[nH]2)c(O)c1 | 12 | 20 | . | . | 4.8 | 18 | . | 18
CC(C)C[C@H](NC(=O)[C@H](Cc1ccccc1)n1c(=O)[nH]c2ccccc2c1=O)C(=O)N1CCC(C(=O)O)CC1 | . | . | . | . | . | . | / | /
c1cc(-c2nnc3n2N=C(c2ccc4c(c2)OCO4)CS3)ccn1 | / | . | . | . | . | . | / | /
O=C(c1ccccc1)c1ccc(O)cc1O | . | . | . | . | . | . | / | /
Cc1cccc(/N=C/c2c(O)[nH]c3ccccc23)n1 | . | 11 | . | . | 1.2 | 12 | . | 9.2
O=C(NCc1ccccc1)[C@@H]1CCCN1C(=O)[C@H]1CCCN1C(=O)c1ccc(F)c(C(F)(F)F)c1 | / | . | . | . | . | . | / | /
Cc1ccccc1N=C1NN=C(c2ccccc2F)CS1 | . | 9.4 | . | . | . | 13 | . | 11
Cc1[nH]n(-c2ccccc2)c(=O)c1N=Nc1ccc(C(=O)O)cc1 | . | . | . | . | . | . | / | /
Cc1cccc(C(=O)NNC(=O)c2ccc(Cl)cc2)c1O | . | 7.1 | . | . | . | . | . | 5.9
O=C(Nc1c(-c2ccc(F)cc2)nc2ncccn12)C1CC1 | / | . | . | . | . | . | / | /
Cc1cc(C(=O)CSc2nnnn2C)c(C)n1CCc1ccc(F)cc1 | . | . | . | . | . | . | / | /
COC(=O)c1cccc(C(=O)Nc2ccc(C)cc2)n1 | . | 7.1 | . | . | 1.0 | . | . | 7.5
O=C(NC(=S)Nc1cc([N+](=O)[O-])ccc1Cl)c1ccccc1 | . | 6.6 | . | . | . | . | . | 6.0
CCS(=O)(=O)Nc1ccc(-c2nc3cccnc3s2)cc1 | . | 6.9 | . | . | . | 11 | . | 7.7
CC(C)(C)C(=O)Nc1ccc(N=Nc2ccccc2)cc1 | . | . | . | . | . | . | / | /
O=C1CN(c2ccc(F)cc2)C(=S)N1c1ccccc1 | . | . | . | . | . | . | / | /
CC(=O)c1cccc(NC(=O)Nc2ccccc2)c1 | . | . | . | . | . | . | / | /
O=C(O)c1[nH]c2ccccc2c1C(c1cc(Br)ccc1O)c1c(C(=O)O)[nH]c2ccccc12 | . | 7.1 | . | . | . | . | . | .
O=c1ccsn1Cc1ccccc1 | . | . | . | . | . | . | / | /
CCOc1cc(/C=N\NC(=O)c2c(C)nc3ccccn23)ccc1O | . | 8.0 | . | . | . | . | . | .
NNC(=O)c1nc2ccccc2s1 | . | . | . | . | . | . | / | /
NC(=O)c1ccccc1N/C=C/C(=O)c1ccc(Cl)cc1 | . | 6.7 | . | . | . | . | . | .
CCCCCCC12Cc3cc(OC)c(OC)cc3C(O1)C1=C(O2)C(C)(C)CCC1=O (stereo unspecified) | / | . | . | . | . | . | / | /
COc1ccc(CCNC(=O)c2cnc(C)cn2)cc1 | . | . | . | . | . | . | / | /
c1ccc(-c2nnc3n2N=C(c2ccc4ccccc4c2)CS3)cc1 | / | . | . | . | . | . | / | /
Cc1c(O)ccc(/C=N/Nc2ncccc2[N+](=O)[O-])c1O | . | 7.5 | . | . | 1.2 | . | . | 6.0

Source: PubChem BioAssay
